“And” between values parts separate entries of the source, which are not always exact repeats. Equal values may be shown once. Records with an inconclusive call do not appear. The source made the active and inactive calls. Unless noted, the call rests on the fitted dose curve; in most records, active means well fitted curve in the direction sought with a large enough effect; inconclusive means small, poorly fitted or top-dose-only effect, or another doubt; inactive means no such curve, though single readings can be large; an effect the other way counts as inactive or inconclusive.
Experiments:
[1] = molecular target: Cellular tumor antigen p53 (Homo sapiens) (UniProt P04637); test: Primary qHTS for small molecule compounds that upregulate eGFP-tagged delta133p53alpha (in N-terminal) cells. (AID 2060322); settings: NCI-H358 eGFP-delta133p53alpha fluorescence, 24 h; activation: stronger effect = higher value;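 further: series mostly up to about 56 µM; 0% = DMSO vehicle and 100% = reference activator; nearly all actives have a fitted effect of over 75% in size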
Chain of Cellular tumor antigen p53 (Homo sapiens) (P04637 whole entry, looked up): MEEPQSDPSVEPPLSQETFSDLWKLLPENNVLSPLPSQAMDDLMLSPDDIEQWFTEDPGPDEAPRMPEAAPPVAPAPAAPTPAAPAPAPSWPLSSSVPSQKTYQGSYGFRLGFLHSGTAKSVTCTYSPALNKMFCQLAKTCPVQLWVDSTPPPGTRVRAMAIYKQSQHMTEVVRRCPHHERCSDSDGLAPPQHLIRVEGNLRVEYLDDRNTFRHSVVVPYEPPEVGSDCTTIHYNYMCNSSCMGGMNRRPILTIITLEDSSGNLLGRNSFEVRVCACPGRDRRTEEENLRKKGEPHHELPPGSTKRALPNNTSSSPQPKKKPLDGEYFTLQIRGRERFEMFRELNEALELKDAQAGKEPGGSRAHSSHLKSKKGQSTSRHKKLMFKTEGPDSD
How it was run: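 NCI-H358 cells pre-induced 24 h with 10 ng/ml doxycycline to express N-terminal eGFP-delta133p53alpha, then dosed 24 h at 37C without doxycycline; fixed, Hoechst-stained, GFP intensity by laser scanning cytometry, normalized to DMSO (0%) and 57.5 uM 5-azacytidine (100%).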

[2] = molecular target: Aldehyde dehydrogenase, mitochondrial (Homo sapiens) (UniProt P05091); test: qHTS for Inhibitors of the Aldehyde Dehydrogenase Family (ALDH2) Validation screens (AID 2061302; active means well fitted inhibition curve with a large enough effect; title and protocol of this record describe different tests;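 further: plate controls were DMSO vehicle for no effect and maximal DPI positive control response for full effect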)
[3] = molecular target: Aldehyde dehydrogenase, mitochondrial (Homo sapiens) (UniProt P05091); test: qHTS for Inhibitors of the Aldehyde Dehydrogenase Family (ALDH2) Primary screen (AID 2061308);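 further: plate controls were vehicle for no effect and reference inhibitor for full effect; nearly all actives have a fitted effect of over 55% in size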
[4] = molecular target: Retinaldehyde dehydrogenase 3 (Homo sapiens) (UniProt P47895); test: qHTS for Inhibitors of the Aldehyde Dehydrogenase Family (ALDH1A3) Validation screen (AID 2061312); further: on the % scale 0 is the no-effect control and ±100 the full control effect; nearly all actives have a fitted effect of over 45% in size
[5] = molecular target: Retinaldehyde dehydrogenase 3 (Homo sapiens) (UniProt P47895); test: qHTS for Inhibitors of the Aldehyde Dehydrogenase Family (ALDH1A3) Primary screen (AID 2061315);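 further: plate controls were DMSO vehicle for no effect and reference inhibitor for full effect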
[6] = BET inhibitor-based combinations targeting novel dependencies in MECOM-rearranged (r) AML: SET-2 cell line (AID 2202231); settings: SET-2 AML cells viability, CellTiter-Glo luminescence, 48 h; viability: stronger effect = lower value, series mostly up to about 46 µM;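 further: plate controls were DMSO treated cells for no effect and wells without cells for full effect; nearly all actives have a fitted effect of over 35% in size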
How it was run: (§1)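 Viability of cells (500 per well) is scored by luminescent CellTiter-Glo at 48 hr post-dosing. Eleven-point titrations are normalized to DMSO and empty controls and reduced to AUC values.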

[7] = BET inhibitor-based combinations targeting novel dependencies in MECOM-rearranged (r) AML: MV-4-11 cell line (AID 2202233);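 further: plate controls were DMSO for no effect and blank wells for full effect; nearly all actives have a fitted effect of over 45% in size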
How it was run: (§2)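 Using pin-tool transfer, drugs were added in 11 doses to cells (500/well), incubated 48 hr, and assessed with CellTiter-Glo. Z-AUC is a mean-centring transformation applied separately to each screened line.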

[8] = BET inhibitor-based combinations targeting novel dependencies in MECOM-rearranged (r) AML: UCSD-AML1 cell line (AID 2202235);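 further: series mostly up to about 46 µM; plate controls were DMSO vehicle wells for no effect and blank wells for full effect; nearly all actives have a fitted effect of over 40% in size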
How it was run: as §2

[9] = BET inhibitor-based combinations targeting novel dependencies in MECOM-rearranged (r) AML: AML-191 cell line (AID 2202236;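 further: plate controls were vehicle wells for no effect and wells without cells for full effect; nearly all actives have a fitted effect of over 35% in size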)
How it was run: as §1

[10] = BET inhibitor-based combinations targeting novel dependencies in MECOM-rearranged (r) AML: AML-194 cell line (AID 2202237;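 further: plate controls were vehicle wells for no effect and wells without cells for full effect; nearly all actives have a fitted effect of over 40% in size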)
How it was run: as §1

CC(C)(Sc1ccc(CCN(CCCCC2CCCCC2)C(=O)NC2CCCCC2)cc1)C(=O)O
inactive: activation [1] 26.5% and 1.67% and -32.7% | Potency [2] | Potency [3] | Potency [4] | Potency [5] | viability [6] 118% | Potency [7] | Potency [8] | Potency [9] | Potency [10]

CC1(C)C(=O)N(CCN2CCC(C(=O)c3ccc(F)cc3)CC2)c2ccccc21
inactive: activation [1] -67.7% and -2.62% | Potency [2] | Potency [4]

C=C1C[C@@]23CC[C@H]4[C@@](C)(CCC[C@@]4(C)C(=O)O)[C@@H]2CC[C@]1(O)C3
inactive: activation [1] 9.04% | Potency [2] | Potency [4]

Brc1cc2c(cc1[C@H]1Nc3ccccc3[C@H]3C=CC[C@H]31)OCO2
inactive: activation [1] -5.37% | Potency [2] | Potency [4]

N#Cc1cc2nc(O)c(O)nc2cc1[N+](=O)[O-]
inactive: activation [1] -30.1% | Potency [2] | Potency [4]

CCCn1c(=O)c2[nH]c(C3CCCC3)nc2n(CCC)c1=O
inactive: activation [1] -35.5% | Potency [2] | Potency [4]

Cn1c(=O)c(-c2c(Cl)cccc2Cl)cc2cnc(Nc3ccc(N4CCOCC4)cc3)nc21
inactive: activation [1] -42.1% | Potency [2] | Potency [4]

Cc1c(O)cccc1C(=O)N[C@@H](CSc1ccccc1)[C@H](O)CN1C[C@H]2CCCC[C@H]2C[C@H]1C(=O)NC(C)(C)C
inactive: activation [1] -0.838% | Potency [2] | Potency [4]

C[C@]12CCC(=O)C=C1CC[C@@H]1[C@@H]2CC[C@@]2(C)[C@H]1CC[C@]2(O)C(=O)CO
inactive: activation [1] 12.6% and 23.7% | Potency [2] | Potency [4]

Reference: PubChem BioAssay (NCATS)
